# Measurements from PubChem BioAssay (NCATS).
# Records with an inconclusive call do not appear. Unmarked numbers belong to inactive results. Activity calls are given as the source filed them. Calls follow the shape of the dose curve; as a rule, active = well fitted inhibition curve with a large enough effect; inconclusive = small, poorly fitted or top-dose-only effect; inactive = flat fitted curve, though single readings scatter.
# Tested on: Zika virus NS2B-NS3 protease
# Test: Primary screen GU AMC qHTS for Zika virus inhibitors (AID 1347154); also: nearly all actives have a fitted effect of over 70% in size;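 as to activity change, negative = inhibition: 0% = no-inhibitor control and -100% = no-enzyme control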
# Conditions: Zika NS2B-NS3 unlinked protease, AMC fluorogenic substrate; series mostly up to 54.1 µM; activity change, negative = inhibition: at the top concentration
# How it was run: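 Unlinked Zika NS2B hydrophilic domain/NS3 protease domain noncovalent complex (25 nM final) in 10 mM Tris-HCl pH 8.0, 0.01% Tween 20, with AMC peptide substrate. Fluorescence (ex 340, em 450 nm) change over 15 min, room temperature; percent inhibition fitted to 4-parameter Hill equation.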
# Potency is read from the fitted curve at half-maximal effect.
Compound,"activity change, negative = inhibition",Potency
CC1(C)S[C@@H]2[C@H](NC(=O)C(c3ccccc3)S(=O)(=O)O)C(=O)N2[C@H]1C(=O)O (stereo partly drawn),3.61%,–
OC1(c2ccc(Cl)cc2)CCNCC1,-4.75%,–
Oc1ccccc1,0.454%,–
O=C(NO)c1ccccc1,-0.674% [at 104 µM],–
C[C@H]1C[C@H]2[C@@H]3CCC4=CC(=O)C=C[C@]4(C)[C@H]3C(=O)C[C@]2(C)[C@@]1(O)C(=O)CO,-1.93%,–
Oc1ccc(CCNCCCCCCNCCc2ccccc2)cc1O,-0.304%,–
CC(C)CCCC(C)NCCC(C)C (stereo not drawn),0.862%,–
CCCCN(CCN(CCCC)C(=O)N1CCOCC1)C(=O)N1CCOCC1,-4.09%,–
c1ccc2occc2c1,3.1% [at 104 µM],–
CC(=O)OC[C@H]1O[C@@H](OC(C)=O)[C@H](OC(C)=O)[C@@H]1OC(C)=O,2.32%,–
Cc1ccc(Cl)c(OCC(O)CNC(C)(C)C)c1 (stereo not drawn),-3.66%,–
Cc1ncc([N+](=O)[O-])n1C,-0.323%,–
O=C1Nc2ccccc2C1(c1ccc(O)cc1)c1ccc(O)cc1,-4.11%,–
OC(CCCN1CCCCC1)(c1ccccc1)c1ccccc1,2.65%,–
COC(=O)C1=C(C)NC(C)=C(C(=O)OCCc2ccc(N3CCN(C(c4ccccc4)c4ccccc4)CC3)cc2)C1c1cccc([N+](=O)[O-])c1 (stereo not drawn),-9.63%,–
C[C@H]1NCc2cc(-c3ccc4c(=O)c(C(=O)O)cn(C5CC5)c4c3OC(F)F)ccc21,-4.99% [at 25.8 µM],–
NC(=O)NC1N=C([O][Al])NC1=O (stereo not drawn),0.538%,–
CO[C@@]1(NC(=O)CSC[C@@H](N)C(=O)O)C(=O)N2C(C(=O)O)=C(CSc3nnnn3C)CS[C@@H]21,0.699%,–
Nc1c2ccccc2nc2ccccc12,–,35.5 µM (active)

Compound,"activity change, negative = inhibition",Potency
Cc1cccc(OCC(O)CNC(C)(C)C)c1C (stereo not drawn),-1.44%,–
CN1C(CSCC(F)(F)F)Nc2cc(Cl)c(S(N)(=O)=O)cc2S1(=O)=O (stereo not drawn),-3.21%,–
CC(NN)c1ccccc1 (stereo not drawn),1.22% [at 25.8 µM],–
COC(=O)c1ccc(NC(C)=O)cc1OC,-4.41%,–
O=P(O)(O)OCC(O)CO (stereo not drawn),-2.05%,–
Fc1ccc(C(c2ccc(F)cc2)N2CCNCC2)cc1,0.161%,–
CNC(=O)c1c(I)c(NC(C)=O)c(I)c(C(=O)O)c1I,-0.81%,–
CC(=O)OCC[N+](C)(C)C,–,inactive
O=C(OCCN1CCOCC1)c1cccnc1Nc1cccc(C(F)(F)F)c1,-0.748%,–
CCCc1ccc(OCC(=O)N2CCN(C(=O)COc3ccc(CCC)cc3OC)CC2)c(OC)c1,-4.08%,–
COCCc1ccccn1,1.69%,–
CC(C)(C)c1cc(C=O)cc(C(C)(C)C)c1O,1.01%,–
CCCCCOc1ccc(C2SC(=O)NC2=O)cc1OCC (stereo not drawn),-8.6%,–
O=C(O)C(=O)Nc1cccc(-c2nn[nH]n2)c1,0.257%,–
CC(C)(C)C(O)/C=C/c1ccc2c(c1)OCO2 (stereo not drawn),0.119%,–
OCc1c[nH]c2ccccc12,-5.83% [at 104 µM],–
Cc1nc([N+](=O)[O-])cn1-c1ccc([N+](=O)[O-])cc1,2.55%,–
CCCC(=O)O[C@]1(C(=O)CCl)[C@@H](C)C[C@H]2[C@@H]3CCC4=CC(=O)C=C[C@]4(C)[C@@]3(F)C(=O)C[C@@]21C,-4.83%,–
CC(C)NCCCC1(C(N)=O)c2ccccc2-c2ccccc21,-5.17%,–
